High-throughput results (PubChem)
MEKK2wt PB1 HTS: raises or lowers MEK5 binding to wildtype human MEKK2 PB1 domain | Q9Y2U5 | bead flow cytometry, Alexa488-MEK5 binding to MEKK2 WT; actives lie on both sides | binding response (% of control), % at 10 µM | hit rate 1.1% among 290,000 | AID 1531; in the data active means binding response below about 67% or above about 130%
MEKK2 mut-MEK5: signal of MEK5 binding to mutant human MEKK2 PB1 domain; bead flow cytometry, Alexa488-MEK5 binding to MEKK2 mutant; percent response, % at 10 µM; hit rate 0.35% among 290,000; in the data active means percent response above about 24%, passing the limit was not always enough
MEKK3 PB1 HTS: modulators (inhibitors or enhancers) of MEK5 binding to human MEKK3 PB1 domain; hit rate 1.4% among 290,000; bead-based flow cytometry, Alexa488-MEK5 binding to MEKK3; actives lie on both sides; 0 = blocked by unlabeled MEK5, 100 = vehicle; binding response (% of control), % at 10 µM; Q99759;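 active means binding response more than 3 SD above or below the average of its plate-row segment, actives on both sides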;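 further: Alexa488 bead fluorescence after subtracting the streptavidin-only scavenger bead signal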
B2AR ag: activates human beta-2 adrenergic receptor causing internalization. P07550. Am2.2-beta2AR cells, FAP receptor internalization, flow cytometry. response, % (no concentration beside the values). hit rate 0.43% among 340,000. AID 504454;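 active means response above a set limit, near 3 SD of response in nonfluorescent compounds, cut at about 42% in these data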
GRK2 inh: blocks RNA aptamer binding to human GRK2; inhibition of aptamer binding, % at 10 µM; AID 488847; bead flow cytometry, FAM-aptamer displacement from GRK2; hit rate 0.59% among 330,000; P25098;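 active means inhibition of aptamer binding above 40%, roughly 3 SD of noise, on plates passing a quality check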;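 further: median bead fluorescence of bound FAM aptamer so fluorescent compounds give negative values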
Target sequence (P25098 whole entry, looked up): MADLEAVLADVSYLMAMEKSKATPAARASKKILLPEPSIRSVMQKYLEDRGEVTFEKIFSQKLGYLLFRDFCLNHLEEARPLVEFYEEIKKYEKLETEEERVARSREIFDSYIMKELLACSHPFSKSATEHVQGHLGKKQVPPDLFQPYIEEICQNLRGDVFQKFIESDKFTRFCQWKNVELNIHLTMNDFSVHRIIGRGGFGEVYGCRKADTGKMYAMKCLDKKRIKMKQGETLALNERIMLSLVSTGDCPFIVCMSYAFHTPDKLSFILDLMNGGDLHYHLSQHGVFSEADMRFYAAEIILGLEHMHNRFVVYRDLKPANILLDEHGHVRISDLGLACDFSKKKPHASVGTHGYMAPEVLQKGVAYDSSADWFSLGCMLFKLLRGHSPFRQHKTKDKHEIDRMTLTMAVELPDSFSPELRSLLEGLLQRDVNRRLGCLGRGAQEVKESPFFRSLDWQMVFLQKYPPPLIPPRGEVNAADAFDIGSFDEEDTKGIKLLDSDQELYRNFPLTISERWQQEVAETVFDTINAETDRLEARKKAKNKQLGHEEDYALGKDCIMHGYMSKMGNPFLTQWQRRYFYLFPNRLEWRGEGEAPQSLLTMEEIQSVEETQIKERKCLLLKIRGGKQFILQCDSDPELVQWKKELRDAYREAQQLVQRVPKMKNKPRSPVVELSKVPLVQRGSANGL
Beta2AR ag CP1: agonists of human beta-2 adrenergic receptor; percent response (surface receptor), % at 10 µM; hit rate 25% among 1,100; shares compounds with B2AR ag; Am2.2-beta2AR cells, FAP surface receptor, flow cytometry; active compounds read low; AID 540358;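 active means surface receptor percent response at or below 58%, roughly 3 SD from nonfluorescent compounds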
B2AR FAP counter: fluorescence artifact in beta-2AR agonist FAP counterscreen; shares compounds with B2AR ag; Am2.2 cells, FAP fluorogen flow cytometry; active compounds read low; calls only at 10 µM; 1,100 tested, under 10 active;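 active means percent response below a set limit in fluorescence channel 1 and below 50% in channel 8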
* marks the source's active call; other numbers are inactive results; i = inactive; . = no result shown; + = active, no number. The list is not random: actives were taken first. Their share in the collection is about 2.9%.

SMILES	MEKK2wt PB1 HTS	MEKK2 mut-MEK5	MEKK3 PB1 HTS	B2AR ag	GRK2 inh	Beta2AR ag CP1	B2AR FAP counter
Cc1ccc(N2C(=O)C3C4C=CC(CC4)C3C2=O)c([N+](=O)[O-])c1 (configuration not stated)	105	11	108	-6	0	.	.
Cn1c(=O)n(C)c2cc3[nH]cnc3cc21	96	3	96	-7	40	.	.
Cc1ccc(-c2csc3ncnc(Sc4nnc(CN5CCCCCC5=O)o4)c23)cc1	96	0	100	42*	0	87	i
Cc1nc2ccccc2c2oc(C(=O)N3CCN(C(=O)c4ccco4)CC3)cc12	107	7	105	-16	1	.	.
COc1ccc(-c2nc3scc(-c4ccc(OC)c(OC)c4)c3c(=O)o2)cc1	90	-3	95	51*	3	88	i
O=C1CC(c2ccccc2)=C(c2ccccc2)C1c1ccccc1 (configuration not stated)	.	.	.	5	.	.	.
O=C(CN1C(=O)CCC1=O)Nc1nc(-c2nc3ccccc3s2)cs1	103	5	99	103*	3	9.2*	i
CCC1OC2(C)OC(=N)C1(C#N)C(C#N)(C#N)C2c1ccccc1 (configuration not stated)	105	-1	112	6	2	.	.
CCOc1ccc(-n2c(SCc3ccc(C#N)cc3)nnc2-c2cccnc2)cc1	94	0	98	3	0	.	.
COc1ccc2[nH]c3c(c2c1)CCN1C(=O)N([C@@H](C)C(=O)NC2CCCCC2C)C(=O)[C@]31C (some centres not stated)	97	3	98	6	0	.	.
O=C(NCCCN1CCCC1=O)c1cc(S(=O)(=O)N2CCOCC2)ccc1Cl	100	2	96	7	0	.	.
CCn1c(COc2ccc(Cl)cc2)nnc1SCc1ccc(C#N)cc1	98	-1	93	44*	1	64	i
Cc1ccccc1-c1nc2c3ccccc3nc(=S)n2[nH]1	99	-9	100	7	0	119	i
CN(C)C(CNC(=O)CCNC(=O)c1ccc(Cl)cc1)c1ccco1 (configuration not stated)	.	.	.	-7	0	.	.
O=C1c2ccccc2C(=O)N1CCCCc1cn(C[C@H]2CC[C@@H]([C@@H]3CC[C@H](Cn4cc(CCCCN5C(=O)c6ccccc6C5=O)nn4)O3)O2)nn1	.	.	.	-2	0	.	.
CCc1ccc(CN2CCC(Oc3ccc(C(=O)N4CCCC4)cc3)CC2)cc1	120	12	106	82*	26	9.0*	i
COc1ccc(Cl)cc1NC(=O)COc1ccc(S(=O)(=O)N2CCOCC2)cc1C	96	0	97	0	0	75	i
Cc1csc(-c2cnn(-c3ccccc3)c2NC(=O)c2cccc(F)c2)n1	101	-1	104	1	3	.	.
Cc1cc(C)cc(C(=O)NC(CC(N)=O)c2ccc(N3CCN(c4ccccn4)CC3)c([N+](=O)[O-])c2)c1 (configuration not stated)	97	-7	100	68*	1	18*	i
CCOCCCNC(=O)c1cc(-c2cccnc2)nc2ccc(S(=O)(=O)N3CCC(C)CC3)cc12	100	2	98	59*	0	57*	i
O=S(=O)(Nc1cccc2cccnc12)c1ccccc1	96	1	102	46*	0	90	i
COc1ccc(-n2c(SCC(N)=O)nnc2-c2ccc(NS(=O)(=O)c3ccc(C)cc3)cc2)cc1	101	1	101	55*	1	106	i
CCc1ccc(CN2CCC(Oc3ccc(C(=O)N4CCCCC4)cc3)CC2)cc1	106	-2	101	67*	2	40*	i
Cc1ccccc1C(=O)Nc1ccc(C(=O)N/N=C/c2ccncc2)cc1	73	-27	67	-15	0	.	.
Cc1ccccc1S(=O)(=O)Cc1ccc(C(=O)NC(C)c2ccccc2)o1 (configuration not stated)	95	-1	98	4	0	.	.
SMILES	MEKK2wt PB1 HTS	MEKK2 mut-MEK5	MEKK3 PB1 HTS	B2AR ag	GRK2 inh	Beta2AR ag CP1	B2AR FAP counter
O=C(Nc1ccc2nc(SCc3ccc(Cl)cc3)sc2c1)c1ccccc1C(=O)N1CCOCC1	94	-5	95	107*	0	17*	i
COc1ccc(OC)c(-c2csc(NC(=O)CSc3nnnn3C)n2)c1	.	.	.	1	0	.	.
CCc1ccc(NC(=O)CCCN2C(=O)C3CC=CCC3C2=O)cc1 (configuration not stated)	100	1	94	-3	0	.	.
COC(=O)c1cccc(N(CC(=O)NC2CCCCC2)C(=O)CNC(=O)c2cccs2)c1	102	-1	100	9	0	.	.
O=C(Cn1cc(C(F)(F)F)cc(Cl)c1=O)NCCc1ccc(Cl)cc1Cl	98	-8	96	55*	0	87	i
O=C(CSc1cccc[n+]1[O-])Nc1c(Br)cc([N+](=O)[O-])cc1Br	96	-2	94	-6	0	.	.
COc1ccc(C(=O)CSc2nnc3ccc(-c4ccccn4)nn23)cc1	62	-27	64	-1	0	.	.
O=C(c1ccc([N+](=O)[O-])s1)N1CCN(c2ccc(C(F)(F)F)cn2)CC1	98	-6	101	84*	3	109	i
Cc1nn(CC(=O)N(C)Cc2ccccc2)c(=O)c2cccn12	98	2	100	-4	6	.	.
O=C(NCc1ccccn1)Nc1cc(Cl)cc(Cl)c1	105	8	104	0	1	.	.
COC(=O)C1=CO[C@@H](O[C@@H]2O[C@H](CO)[C@@H](O)[C@H](O)[C@H]2O)C2C1CC(O)O[C@H]2C (some centres not stated)	.	.	.	1	0	.	.
Cc1ccc(-c2nc(NC(=O)c3nn(C)cc3[N+](=O)[O-])sc2C)cc1	102	-6	93	104*	1	9.7*	i
CN(C)c1ccc(C(=O)OCC(=O)Nc2ccc(S(N)(=O)=O)cc2)cc1	96	-1	98	47*	3	83	i
CCc1ccccc1N(C)S(=O)(=O)c1ccc2[nH]cc(C(=O)O)c(=O)c2c1	95	1	94	76*	33	84	i
Cc1ccc(C(=O)OC(C)C(=O)N(C)C2CCCCC2)cc1S(=O)(=O)N1CCCCC1 (configuration not stated)	.	.	.	-8	0	.	.
CCOC(=O)C(=O)NCc1ccc(/C=C2/N=C(C)C(C(=O)OCC)=C2O)o1	79	5	94	-3	0	.	.
Cc1ccc(C(=O)N/N=C\C=C\c2ccc(Br)cc2)cn1	102	7	102	-6	36	.	.
